Test results: PubChem BioAssay (NCATS)
Records with an inconclusive call do not appear. The source made the active and inactive calls. Unless noted, calls come from the whole dose curve; as a rule, active = well fitted curve in either direction with a large enough effect (not every such curve was filed as active); inconclusive = small, poorly fitted or top-dose-only effect, or another doubt; inactive = flat fitted curve, though single readings scatter.

Assays:
[1] = target: Lysosomal acid glucosylceramidase (Homo sapiens) (UniProt P04062); test: Glucocerebrosidase-p2 (AID 348; in the data active = potency below about 10 µM; note: potency is the fitted concentration of half-maximal effect); conditions: purified GBA, blue fluorogenic substrate, 40 min
Lysosomal acid glucosylceramidase (Homo sapiens), sequence (P04062 whole entry, looked up): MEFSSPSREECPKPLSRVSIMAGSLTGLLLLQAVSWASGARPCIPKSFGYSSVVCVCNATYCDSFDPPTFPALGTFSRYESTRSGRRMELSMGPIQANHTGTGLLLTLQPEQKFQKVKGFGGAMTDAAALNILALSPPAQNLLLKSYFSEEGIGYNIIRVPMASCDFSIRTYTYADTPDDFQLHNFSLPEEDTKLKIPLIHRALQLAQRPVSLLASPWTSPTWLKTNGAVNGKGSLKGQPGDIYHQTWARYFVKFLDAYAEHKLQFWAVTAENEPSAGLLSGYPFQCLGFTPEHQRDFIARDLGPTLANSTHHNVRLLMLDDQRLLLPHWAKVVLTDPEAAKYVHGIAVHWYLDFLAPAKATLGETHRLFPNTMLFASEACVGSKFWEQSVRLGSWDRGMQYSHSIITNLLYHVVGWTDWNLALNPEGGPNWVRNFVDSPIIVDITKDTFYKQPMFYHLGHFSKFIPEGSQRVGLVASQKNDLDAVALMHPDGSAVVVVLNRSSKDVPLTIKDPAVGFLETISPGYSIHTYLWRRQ
Method in brief: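 Compounds titrated from 0.6 nM upwards against 0.2 nM enzyme in pH 5.9 citric acid/KH2PO4, taurocholate, tween-20; blue fluorogenic substrate 80 uM, 40 min room temperature, stopped and read Ex 365/Em 440 for AC50.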

[2] = AP1 Signaling Pathway (AID 357); conditions: ME-180 AP-1-bla reporter, EGF-induced, beta-lactamase ratio, 5 h; at 7.69 µM (top of the series) unless noted;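 note: ME-180 reporter cells stimulated with EGF at its EC50 level; % is set by controls: 0 for no effect and ±100 for the full control effect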
Method in brief: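 Read-out was the 460nm/530nm emission ratio (excitation 405nm) after CCF4 loading for 2.5 hours at room temperature. Cells carried an AP-1-driven beta-lactamase reporter, were stimulated with EC50 EGF plus compound for 5 hours, and AC50 values came from titrations.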

[3] = target: Cytochrome P450 1A2 (Homo sapiens) (UniProt P05177); test: p450-cyp1a2 (AID 410; calls by dose curve; note: potency is the fitted concentration of half-maximal effect;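 for activity change, negative = inhibition: -100% = full effect of reference inhibitor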); conditions: recombinant CYP1A2, luciferin-ME demethylation, luminescence; series mostly up to 11.4 µM
Cytochrome P450 1A2 (Homo sapiens), sequence (P05177 whole entry, looked up): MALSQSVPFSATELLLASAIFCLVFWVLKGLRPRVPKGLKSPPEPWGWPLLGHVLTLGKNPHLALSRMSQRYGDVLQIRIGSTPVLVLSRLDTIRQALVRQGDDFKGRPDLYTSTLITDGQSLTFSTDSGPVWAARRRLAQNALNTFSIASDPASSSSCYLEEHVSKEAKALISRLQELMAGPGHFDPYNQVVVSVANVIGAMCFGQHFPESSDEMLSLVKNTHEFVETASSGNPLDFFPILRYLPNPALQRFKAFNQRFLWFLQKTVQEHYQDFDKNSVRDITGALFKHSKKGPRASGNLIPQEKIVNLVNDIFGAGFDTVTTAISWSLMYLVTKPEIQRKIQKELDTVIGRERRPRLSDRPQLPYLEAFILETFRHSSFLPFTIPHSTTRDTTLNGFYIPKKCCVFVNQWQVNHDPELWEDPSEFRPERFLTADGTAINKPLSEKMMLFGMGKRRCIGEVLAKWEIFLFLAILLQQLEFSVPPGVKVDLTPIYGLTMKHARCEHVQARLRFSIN
Method in brief: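 Inhibition was calculated relative to 57 uM furafylline (full inhibition). The reaction used human CYP1A2 at 20nM with Luciferin-ME at its Km, 100uM, driven by an NADPH-regenerating system for 60 min at room temperature.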

[4] = NFAT Signaling Pathway (AID 444); conditions: Jurkat NFAT-bla M1, carbachol, beta-lactamase ratio, 5 h; at 7.69 µM (top of the series) unless noted;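 note: carbachol stimulus at about its EC50 of 1 µM final; % is set by controls: 0 for no effect and ±100 for the full control effect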
Method in brief: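 Jurkat cells carrying an NFAT-driven β-lactamase reporter and co-transfected muscarinic M1 receptor were treated with compound plus carbachol (1 uM final, an EC50 level) for 5 h at 37 °C. CCF4 loading followed for 1 h at RT; 460/530 nm ratio gave %activity.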

[5] = Stat Signaling Pathway (AID 446); conditions: ME-180 SIE beta-lactamase reporter, IL-6 stimulated, 5 h; at 7.69 µM (top of the series) unless noted;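 note: ME-180 cervical cancer cells given 40 pM IL-6 alongside compound; SIE-controlled beta-lactamase reporter measured as 460/530 nm FRET emission ratio; % is set by controls: 0 for no effect and ±100 for the full control effect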
Method in brief: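 IL-6/STAT signaling read in ME-180 cells via an SIE beta-lactamase reporter. Stimulus was 40 pM IL-6 (its AC50) for 5 hrs, so both activation and inhibition register.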

[6] = target: Glucocorticoid receptor (Homo sapiens) (UniProt P04150); test: GR-GFP Redistribution (AID 450;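 active = compounds whose dose series gives a full or clear partial fitted curve of increased nuclear translocation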; note: potency is the fitted concentration of half-maximal effect); conditions: U2OS GR-GFP nuclear translocation, laser cytometry, 2 h
Glucocorticoid receptor (Homo sapiens), sequence (P04150 whole entry, looked up, the tested form may be a part): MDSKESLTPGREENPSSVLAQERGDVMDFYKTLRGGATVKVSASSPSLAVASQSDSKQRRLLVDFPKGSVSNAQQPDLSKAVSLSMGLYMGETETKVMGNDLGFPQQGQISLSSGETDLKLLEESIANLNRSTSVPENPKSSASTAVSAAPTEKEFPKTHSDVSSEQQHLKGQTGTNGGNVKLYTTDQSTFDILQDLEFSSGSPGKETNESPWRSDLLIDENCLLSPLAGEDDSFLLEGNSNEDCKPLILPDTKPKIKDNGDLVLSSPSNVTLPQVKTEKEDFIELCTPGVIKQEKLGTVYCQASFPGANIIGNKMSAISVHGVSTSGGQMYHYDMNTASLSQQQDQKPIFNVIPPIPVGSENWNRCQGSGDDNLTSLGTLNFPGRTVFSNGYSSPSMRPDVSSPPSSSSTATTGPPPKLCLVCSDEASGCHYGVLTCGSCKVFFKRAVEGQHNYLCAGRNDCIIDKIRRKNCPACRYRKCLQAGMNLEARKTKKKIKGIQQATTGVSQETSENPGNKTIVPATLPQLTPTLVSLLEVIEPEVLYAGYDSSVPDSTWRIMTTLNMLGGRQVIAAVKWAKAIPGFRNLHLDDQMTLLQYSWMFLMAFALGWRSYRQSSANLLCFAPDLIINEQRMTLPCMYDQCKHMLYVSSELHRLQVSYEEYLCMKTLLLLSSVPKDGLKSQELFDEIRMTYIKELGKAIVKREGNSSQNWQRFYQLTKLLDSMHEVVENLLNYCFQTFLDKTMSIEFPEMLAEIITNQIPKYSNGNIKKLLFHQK

[7] = target: Glucocorticoid receptor (Homo sapiens) (UniProt P04150); test: GR-EFC Redistribution (AID 451; calls by dose curve; note: potency is the fitted concentration of half-maximal effect); conditions: CHO-K1 GR-EFC translocation, beta-gal luminescence, 2 h
Method in brief: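 CHO-K1 cells stably expressing nuclear-localized β-gal enzyme acceptor and GR fused C-terminally to the enzyme donor fragment; ligand-driven nuclear translocation restores β-gal by complementation. Compounds titrated up to 46 uM final, 2 h at 37 °C; luminescence read.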

[8] = target: Mitogen-activated protein kinase 10 (Mus musculus) (UniProt Q61831); test: JNK3 AlphaScreen Assay (AID 530); conditions: JNK3 lysate, c-Jun phosphorylation; series mostly up to 11.4 µM;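 note: kinase came from lysate of stimulated human HepG2 cells; signal reports phosphorylation of biotinylated GST-cJun 1-79 at Ser73 with 10 µM ATP; % is set by controls: 0 for no effect and ±100 for the full control effect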
Method in brief: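 JNK3 came from HepG2 lysates pre-activated with IL-1beta and TNF-alpha and phosphorylated biotinylated GST-cJun (1-79) at 10 uM ATP, pH 7.6, room temperature. Compounds were titrated. AlphaScreen signal used anti-phospho-cJun (Ser73) antibody.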

[9] = target: 3',5'-cyclic-AMP phosphodiesterase 4B (Homo sapiens) (UniProt Q07343); test: qHTS Assay for Inhibitors of PDE-IV (AID 607; active = well fitted activation curve with a large enough effect in the main read-out, with a control signal flat, not every such curve was filed as active; note: % of control where 0% means no effect); conditions: HEK293 ACTOne CNG channel cells, membrane potential fluorescence; series mostly up to 22.9 µM
3',5'-cyclic-AMP phosphodiesterase 4B (Homo sapiens), sequence (Q07343 whole entry, looked up): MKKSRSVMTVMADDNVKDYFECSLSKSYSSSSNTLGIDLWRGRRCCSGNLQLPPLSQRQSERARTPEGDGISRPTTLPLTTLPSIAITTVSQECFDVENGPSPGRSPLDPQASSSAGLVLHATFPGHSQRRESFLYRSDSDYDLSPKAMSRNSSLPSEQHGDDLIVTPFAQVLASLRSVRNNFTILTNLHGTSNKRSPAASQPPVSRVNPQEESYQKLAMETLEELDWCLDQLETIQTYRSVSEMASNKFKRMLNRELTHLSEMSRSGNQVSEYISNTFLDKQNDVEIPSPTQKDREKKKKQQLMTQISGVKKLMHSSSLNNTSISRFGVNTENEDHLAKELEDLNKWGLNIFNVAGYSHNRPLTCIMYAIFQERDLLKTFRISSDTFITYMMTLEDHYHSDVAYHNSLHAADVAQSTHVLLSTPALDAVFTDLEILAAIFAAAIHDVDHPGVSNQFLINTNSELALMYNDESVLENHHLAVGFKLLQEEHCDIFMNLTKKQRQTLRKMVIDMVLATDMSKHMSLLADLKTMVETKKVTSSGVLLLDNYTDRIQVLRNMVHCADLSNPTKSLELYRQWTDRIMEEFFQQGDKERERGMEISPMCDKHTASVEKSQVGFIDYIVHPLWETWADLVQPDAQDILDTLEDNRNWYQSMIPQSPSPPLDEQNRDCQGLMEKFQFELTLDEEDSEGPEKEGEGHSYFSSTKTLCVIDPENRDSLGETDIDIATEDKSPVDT
Method in brief: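 Live HEK293 cells with a modified cyclic nucleotide-gated (CNG) channel report intracellular cAMP via membrane-potential dye fluorescence (ex 535/em 590 nm). Endogenous PDE-IV was targeted. Compounds were tested at up to 22.9 uM final; RO 20-1724 100 uM served as control.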

[10] = target: Cytochrome P450 2C19 (Homo sapiens) (UniProt P33261); test: qHTS Assay for Inhibitors and Substrates of Cytochrome P450 2C19 (AID 899; active = well fitted inhibition curve with a large enough effect; note: nearly all actives have a fitted effect of over 60% in size; note: potency is the fitted concentration of half-maximal effect); conditions: recombinant CYP2C19, luciferin-H EGE luminescence; series mostly up to 11.4 µM
Cytochrome P450 2C19 (Homo sapiens), sequence (P33261 whole entry, looked up): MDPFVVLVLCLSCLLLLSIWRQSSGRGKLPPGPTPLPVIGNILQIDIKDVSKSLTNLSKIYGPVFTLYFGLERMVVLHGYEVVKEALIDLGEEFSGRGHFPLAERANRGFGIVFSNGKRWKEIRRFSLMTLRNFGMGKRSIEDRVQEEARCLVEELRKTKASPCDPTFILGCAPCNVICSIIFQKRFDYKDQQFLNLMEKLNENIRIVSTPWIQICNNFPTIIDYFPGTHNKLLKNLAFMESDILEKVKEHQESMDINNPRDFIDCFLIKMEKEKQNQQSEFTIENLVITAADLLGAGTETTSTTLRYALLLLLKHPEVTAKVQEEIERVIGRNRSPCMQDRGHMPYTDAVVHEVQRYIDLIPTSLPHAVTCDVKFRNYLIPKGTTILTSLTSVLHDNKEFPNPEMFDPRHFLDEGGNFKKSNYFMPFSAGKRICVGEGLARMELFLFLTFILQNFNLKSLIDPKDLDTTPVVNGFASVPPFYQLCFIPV
Method in brief: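 Human CYP2C19 (5nM) with Luciferin-H EGE at 10uM (its KM) in 50mM KPO4 was preincubated with compound for 10 min at 37C. NADPH regeneration started a 60 min 37C reaction. Luciferin was read by luminescence, normalized to 57uM ketoconazole.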

[11] = qHTS Assay for Identification of Small Molecule Agonists for Hypoxia Response Element Signaling Pathway (AID 914; active = well fitted activation curve with a large enough effect in the signal ratio, with a control signal flat, not every such curve was filed as active; the % refers to the signal ratio; note: % of control where 0% means no effect); conditions: ME-180 (cervical carcinoma) HRE-bla reporter, beta-lactamase ratio, CoCl2, 17 h; activation: hits give high values
Method in brief: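 Positive modulation of EC50 CoCl2-induced hypoxia response element signaling is measured in ME-180 cells with a beta-lactamase reporter. Compounds are titrated, incubation runs 17 hours, and %Activity derives from the blue/green ratio.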

Clc1ccc(-c2noc(CN3CCCCC3)n2)cc1
inactive: Potency [1] > 11.4 µM | activity change, negative = inhibition [2] 1.13% | activity change, negative = inhibition [4] 2.07% | activity, negative = inhibition [5] -0.202% | Potency [6] > 46 µM | Potency [7] > 9.22 µM | Potency [8] | Potency [9]
active: Potency [3] 0.631 µM | Potency [10] 1.58 µM

C[C@@]1(C(=O)O)CCC[C@@H]1C(=O)O
inactive: Potency [1] > 11.4 µM | activity change, negative = inhibition [2] 8.46% | activity change, negative = inhibition [3] -9.8% [at 2.29 µM] | activity change, negative = inhibition [4] 5.02% | activity, negative = inhibition [5] 2.41% | Potency [6] > 46 µM | Potency [7] > 9.22 µM | Potency [8] | Potency [9] | activation [11] 4.07%

O=C(Nc1ccc2ncccc2c1)Nc1ccc2ncccc2c1
inactive: Potency [1] > 11.4 µM | activity change, negative = inhibition [2] -16.2% | activity change, negative = inhibition [3] -28.5% [at 2.29 µM] | activity change, negative = inhibition [4] 21.4% | activity, negative = inhibition [5] -14.3% | Potency [6] > 46 µM | Potency [7] > 9.22 µM | Potency [8] | Potency [9] | activation [11] -12.2%

O=C1c2ccccc2C(=O)N1CCCSc1ccccc1
inactive: Potency [1] > 11.4 µM | activity change, negative = inhibition [2] -13.4% | activity change, negative = inhibition [4] 1.88% | activity, negative = inhibition [5] -7.77% | Potency [6] > 46 µM | Potency [7] > 9.22 µM | Potency [8] | Potency [9]
active: Potency [3] 1 µM | Potency [10] 0.631 µM

N=c1nc(N)nc(N)n1-c1ccc(S(N)(=O)=O)cc1
inactive: Potency [1] > 11.4 µM | activity change, negative = inhibition [2] 4.82% | activity change, negative = inhibition [3] -3.8% [at 2.29 µM] | activity change, negative = inhibition [4] 9.5% | activity, negative = inhibition [5] 6.13% | Potency [6] > 46 µM | Potency [7] > 9.22 µM | Potency [8] | Potency [9] | activation [11] 8.62%

Cc1c(NC(=O)Nc2c(Cl)cccc2Cl)c(=O)n(-c2ccccc2)n1C
inactive: Potency [1] > 11.4 µM | activity change, negative = inhibition [2] 4.18% | Potency [3] | activity change, negative = inhibition [4] -0.333% | activity, negative = inhibition [5] -1.35% | Potency [6] > 46 µM | Potency [7] > 9.22 µM | Potency [8] | Potency [9] | activation [11] -3.31%

OCCCNCc1ccccn1
inactive: Potency [1] > 11.4 µM | activity change, negative = inhibition [2] -3.7% | activity change, negative = inhibition [3] -20% [at 2.29 µM] | activity change, negative = inhibition [4] 5.11% | activity, negative = inhibition [5] 5.98% | Potency [6] > 46 µM | Potency [7] > 9.22 µM | Potency [8] | Potency [9] | activation [11] 12.2%

O=C(SCc1cccc2ccccc12)c1ccc(Cl)cc1
active: Potency [3] 0.794 µM | Potency [10] 1.58 µM
inactive: Potency [1] > 11.4 µM | activity change, negative = inhibition [2] 9.24% | activity change, negative = inhibition [4] -5.94% | activity, negative = inhibition [5] 7% | Potency [6] > 46 µM | Potency [7] > 9.22 µM | Potency [8] | Potency [9]

N=C(N)SCCSC(=N)N
active: Potency [3] 2 µM
inactive: Potency [1] > 11.4 µM | activity change, negative = inhibition [2] 5.54% | activity change, negative = inhibition [4] -2.2% | activity, negative = inhibition [5] 12.3% | Potency [6] > 46 µM | Potency [7] > 9.22 µM | Potency [8] | Potency [9] | activation [11] -2.21%

C[C@@]12CC(=O)[C@@H]3[C@@H](CCC4=CC(=O)CC[C@]43C)[C@@H]1CC=C2CC(=O)O
inactive: Potency [1] > 11.4 µM | activity change, negative = inhibition [2] -4.3% | Potency [3] | activity change, negative = inhibition [4] 23.5% | activity, negative = inhibition [5] 2.31% | Potency [6] > 46 µM | Potency [7] > 9.22 µM | Potency [8] | Potency [9] | activation [11] -1.62%

O=C(O)CCSCc1ccccc1
inactive: Potency [1] > 11.4 µM | activity change, negative = inhibition [2] 4.81% | Potency [3] | activity change, negative = inhibition [4] -0.126% | activity, negative = inhibition [5] -0.355% | Potency [6] > 46 µM | Potency [7] > 9.22 µM | Potency [8] | Potency [9] | Potency [10]

O=S(=O)(O)CCCc1cccc2ccccc12
inactive: Potency [1] > 11.4 µM | activity change, negative = inhibition [2] 3.46% | activity change, negative = inhibition [3] -16.7% [at 2.29 µM] | activity change, negative = inhibition [4] 3.52% | activity, negative = inhibition [5] 1.1% | Potency [6] > 46 µM | Potency [7] > 9.22 µM | Potency [8] | Potency [9] | activation [11] -2.01%

N[C@@H](Cc1c[nH]c2ccc([N+](=O)[O-])cc12)C(=O)O
inactive: Potency [1] > 11.4 µM | activity change, negative = inhibition [2] -1.05% | Potency [3] | activity change, negative = inhibition [4] -4.18% | activity, negative = inhibition [5] 3.4% | Potency [6] > 46 µM | Potency [7] > 9.22 µM | Potency [8] | Potency [9] | activation [11] -2.55%

N=c1ccn2c(n1)O[C@H]1[C@@H](OP(=O)(O)O)[C@H](CO)O[C@H]12
inactive: Potency [1] > 11.4 µM | activity change, negative = inhibition [2] 1.47% | activity change, negative = inhibition [3] -3.1% [at 2.29 µM] | activity change, negative = inhibition [4] 19.9% | activity, negative = inhibition [5] -1.19% | Potency [6] > 46 µM | Potency [7] > 9.22 µM | Potency [8] | Potency [9] | Potency [10]
